# Source: PubChem BioAssay (Tox21)
# Values without a mark were called inactive. Calls of active or inactive are those of the source. Calls come from the whole dose curve; as a rule, active = well fitted curve in the direction sought with a large enough effect in the repeat runs; inconclusive = weak or mixed curves; inactive = flat fitted curve, though single readings scatter.
# Assay: qHTS assay to test for compound auto fluorescence at 535 nm (green) in HEK293 cells (AID 720680)
# Details: green autofluorescence 485/535 nm; series mostly up to 91.3 µM
# % is set by controls: 0 for no effect and ±100 for the full control effect.
SMILES,outcome,"fluorescence, % of fluorescein"
COC(=O)c1ccc(I)cc1S(=O)(=O)NC(=O)Nc1nc(C)nc(OC)n1,inactive,
CCCOC(C(=O)OC1CCN(C)CC1)(c1ccccc1)c1ccccc1,inactive,
CCC(C)O (stereo unspecified),inactive,
CCCCc1ncc(/C=C(\Cc2cccs2)C(=O)O)n1Cc1ccc(C(=O)O)cc1,inactive,
CCCCNc1ccc(C(=O)OCCOCCOCCOCCOCCOCCOCCOCCOCCOC)cc1,,-0.0088% [at 18.6 µM]
CC(C)Nc1ccc(NC(C)C)c2c1C(=O)c1ccccc1C2=O,inactive,
CC[N+]1(CC)CCC(=C(c2ccccc2)c2ccccc2)C1C (stereo unspecified),inactive,
CC(C)OC(=O)C(C)N(C(=O)c1ccccc1)c1ccc(F)c(Cl)c1 (stereo unspecified),inactive,
Cc1cccc(C)c1NC(=O)CN(CC(=O)O)CC(=O)O,inactive,
OC(CN1CCC(Cc2ccc(F)cc2)CC1)c1ccc(Cl)cc1 (stereo unspecified),inactive,
O=C(c1ccc(F)cc1)C1CCN(CCn2c(=S)[nH]c3ccccc3c2=O)CC1,inactive,
CCCCC,inactive,
CCCCCCCC#N,inactive,
O=[N+]([O-])c1ccc(NCCO)c(OCCO)c1,inactive,
C=CCOC(=O)CCC1CCCCC1,inactive,
O=C(OCCCCCCOC(=O)c1ccccc1)c1ccccc1,inactive,
C/C=C/C(=O)CC,,0.0426% [at 18.6 µM]
CCCCC(CC)COC(=O)CCCCCCCCC(=O)OCC(CC)CCCC (stereo unspecified),inactive,
CCOc1ccc(O)cc1,inactive,

SMILES,outcome,"fluorescence, % of fluorescein"
CC[N+](C)(CC)CCOC(=O)C(O)(c1ccccc1)C1CCCCC1 (stereo unspecified),inactive,
O=C(O)CC(=O)C(=O)O,inactive,
O=S(=O)(Oc1ccc(Cl)cc1)c1ccccc1,inactive,
COC(C)OC,inactive,
O=C(NCCO[N+](=O)[O-])c1cccnc1,inactive,
CCN(CC)CCOC(=O)C(c1ccccc1)C1CCCCC1 (stereo unspecified),inactive,
O=C1c2ccccc2S(=O)(=O)N1CCCCN1CCN(c2ncccn2)CC1,inactive,
CC1OC(=O)C(C)OC1=O (stereo unspecified),inactive,
C=CC(=O)OCCOc1ccccc1,inactive,
CCC(Cl)CCC(Cl)C(Cl)CC(Cl)C(Cl)C(Cl)CCl (stereo unspecified),inactive,
COc1ccc(C(=O)c2ccc(OC)cc2O)c(O)c1,inactive,
Brc1c2ccccc2cc2ccccc12,inactive,
O=C1C(O)=C(O)C(=O)C(O)=C1O,inactive,
CCCCC(CC)COC(=O)COc1ccc(Cl)cc1Cl (stereo unspecified),inactive,
C[N+]1(CC2COC(c3ccccc3)(C3CCCCC3)O2)CCCCC1 (stereo unspecified),inactive,
COc1ccc(C)cc1[N+](=O)[O-],inactive,
CNC(=O)CN(CCN(CCN(CC(=O)[O-])CC(=O)NC)CC(=O)[O-])CC(=O)[O-].O.[Gd+3],inactive,
Cc1c(N)cccc1[N+](=O)[O-],inactive,
c1cc(CCCc2ccncc2)ccn1,inactive,

# Assay: qHTS assay to test for compound auto fluorescence at 460 nm (blue) in HEK293 cell free culture (AID 720681)
# Details: cell-free medium, autofluorescence 405/460 nm (blue); series mostly up to 91.3 µM
# Procedure, shortened: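 Blue fluorescence (Ex 405/Em 460 nm, triamterene-equivalent) was read immediately after pin transfer of compound or DMSO into medium (DMEM, 10% FBS) without cells.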
SMILES,outcome,"fluorescence, % of fluorescent control"
COC(=O)c1ccc(I)cc1S(=O)(=O)NC(=O)Nc1nc(C)nc(OC)n1,inactive,
CCCOC(C(=O)OC1CCN(C)CC1)(c1ccccc1)c1ccccc1,inactive,
CCC(C)O (stereo unspecified),inactive,
CCCCc1ncc(/C=C(\Cc2cccs2)C(=O)O)n1Cc1ccc(C(=O)O)cc1,inactive,
CCCCNc1ccc(C(=O)OCCOCCOCCOCCOCCOCCOCCOCCOCCOC)cc1,,-0.35% [at 18.6 µM]
CC(C)Nc1ccc(NC(C)C)c2c1C(=O)c1ccccc1C2=O,inactive,
CC[N+]1(CC)CCC(=C(c2ccccc2)c2ccccc2)C1C (stereo unspecified),inactive,
CC(C)OC(=O)C(C)N(C(=O)c1ccccc1)c1ccc(F)c(Cl)c1 (stereo unspecified),inactive,
Cc1cccc(C)c1NC(=O)CN(CC(=O)O)CC(=O)O,inactive,
OC(CN1CCC(Cc2ccc(F)cc2)CC1)c1ccc(Cl)cc1 (stereo unspecified),inactive,
O=C(c1ccc(F)cc1)C1CCN(CCn2c(=S)[nH]c3ccccc3c2=O)CC1,inactive,
CCCCC,inactive,
CCCCCCCC#N,inactive,
O=[N+]([O-])c1ccc(NCCO)c(OCCO)c1,inactive,
C=CCOC(=O)CCC1CCCCC1,inactive,
O=C(OCCCCCCOC(=O)c1ccccc1)c1ccccc1,inactive,
C/C=C/C(=O)CC,,0.0584% [at 18.6 µM]
CCCCC(CC)COC(=O)CCCCCCCCC(=O)OCC(CC)CCCC (stereo unspecified),inactive,
CCOc1ccc(O)cc1,inactive,

SMILES,outcome,"fluorescence, % of fluorescent control"
CC[N+](C)(CC)CCOC(=O)C(O)(c1ccccc1)C1CCCCC1 (stereo unspecified),inactive,
O=C(O)CC(=O)C(=O)O,inactive,
O=S(=O)(Oc1ccc(Cl)cc1)c1ccccc1,inactive,
COC(C)OC,inactive,
O=C(NCCO[N+](=O)[O-])c1cccnc1,inactive,
CCN(CC)CCOC(=O)C(c1ccccc1)C1CCCCC1 (stereo unspecified),inactive,
O=C1c2ccccc2S(=O)(=O)N1CCCCN1CCN(c2ncccn2)CC1,inactive,
CC1OC(=O)C(C)OC1=O (stereo unspecified),inactive,
C=CC(=O)OCCOc1ccccc1,inactive,
CCC(Cl)CCC(Cl)C(Cl)CC(Cl)C(Cl)C(Cl)CCl (stereo unspecified),inactive,
COc1ccc(C(=O)c2ccc(OC)cc2O)c(O)c1,inactive,
Brc1c2ccccc2cc2ccccc12,inactive,
O=C1C(O)=C(O)C(=O)C(O)=C1O,inactive,
CCCCC(CC)COC(=O)COc1ccc(Cl)cc1Cl (stereo unspecified),inactive,
C[N+]1(CC2COC(c3ccccc3)(C3CCCCC3)O2)CCCCC1 (stereo unspecified),inactive,
COc1ccc(C)cc1[N+](=O)[O-],inactive,
CNC(=O)CN(CCN(CCN(CC(=O)[O-])CC(=O)NC)CC(=O)[O-])CC(=O)[O-].O.[Gd+3],inactive,
Cc1c(N)cccc1[N+](=O)[O-],inactive,
c1cc(CCCc2ccncc2)ccn1,inactive,
